# Tests used:
# Assay in all cases: DAPPL (digital affinity profiling via proximity ligation, sequencing); 10 mM Tris-HCl pH 7.5, 50 mM NaCl, 1 mM DTT, 4% glycerol, room temperature, 30 min; GST-TFs on glutathione beads, 16-mer random dsDNA library, 0.1% formaldehyde crosslink after washing; high values mean tight binding
# [1] = biological target: T1, FLI1 (Homo sapiens, UniProt Q01543 1-452); conditions: protein: recombinant; tags: N-terminal GST; dsDNA, one strand shown
# T1 sequence: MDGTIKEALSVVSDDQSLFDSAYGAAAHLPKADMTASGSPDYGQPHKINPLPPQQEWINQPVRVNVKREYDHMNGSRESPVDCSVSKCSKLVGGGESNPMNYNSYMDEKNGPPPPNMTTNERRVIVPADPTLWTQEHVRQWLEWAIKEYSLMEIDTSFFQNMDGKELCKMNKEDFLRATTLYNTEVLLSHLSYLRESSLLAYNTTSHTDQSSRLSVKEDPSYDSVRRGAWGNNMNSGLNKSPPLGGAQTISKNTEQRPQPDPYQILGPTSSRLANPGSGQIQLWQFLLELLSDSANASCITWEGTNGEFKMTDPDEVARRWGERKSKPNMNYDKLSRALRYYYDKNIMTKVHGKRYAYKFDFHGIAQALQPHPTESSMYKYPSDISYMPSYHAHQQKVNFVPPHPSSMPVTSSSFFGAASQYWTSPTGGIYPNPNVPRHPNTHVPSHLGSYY
# In short: (§1)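 Pools of DNA-barcoded human transcription factors, expressed in yeast as GST fusions on glutathione beads and combined with a tag-only sample, were incubated with 200 nmole of a 16-mer random double-stranded DNA library. Incubation took 30 min at room temperature in Tris/NaCl/DTT/glycerol buffer and was followed by washing, 0.1% formaldehyde crosslinking, proximity ligation (BsaI/T4 ligase, 1 h, 37 °C), PCR amplification and sequencing on an Illumina NextSeq500. Binding signal is the ratio of a hexamer's read frequency for a factor to its frequency for the tag-only sample.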
# [2] = biological target: T2, ELK1 (Homo sapiens, UniProt P19419 1-428); conditions: protein: recombinant; tags: N-terminal GST; dsDNA, one strand shown
# T2 sequence: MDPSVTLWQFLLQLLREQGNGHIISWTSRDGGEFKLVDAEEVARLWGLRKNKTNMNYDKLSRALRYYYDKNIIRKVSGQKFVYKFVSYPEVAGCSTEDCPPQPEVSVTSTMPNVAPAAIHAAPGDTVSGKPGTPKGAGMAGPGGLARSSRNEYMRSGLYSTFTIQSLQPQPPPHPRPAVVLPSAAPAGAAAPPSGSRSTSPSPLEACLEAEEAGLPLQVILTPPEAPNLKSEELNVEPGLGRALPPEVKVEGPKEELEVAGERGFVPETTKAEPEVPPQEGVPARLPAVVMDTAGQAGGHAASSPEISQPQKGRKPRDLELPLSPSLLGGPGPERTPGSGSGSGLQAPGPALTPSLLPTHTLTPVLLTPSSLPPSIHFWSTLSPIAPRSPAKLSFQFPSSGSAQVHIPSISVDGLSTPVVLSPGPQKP
# In short: as §1
# [3] = biological target: T3, GABPA (Homo sapiens, UniProt Q06546 1-454); conditions: protein: recombinant; tags: N-terminal GST; dsDNA, one strand shown
# T3 sequence: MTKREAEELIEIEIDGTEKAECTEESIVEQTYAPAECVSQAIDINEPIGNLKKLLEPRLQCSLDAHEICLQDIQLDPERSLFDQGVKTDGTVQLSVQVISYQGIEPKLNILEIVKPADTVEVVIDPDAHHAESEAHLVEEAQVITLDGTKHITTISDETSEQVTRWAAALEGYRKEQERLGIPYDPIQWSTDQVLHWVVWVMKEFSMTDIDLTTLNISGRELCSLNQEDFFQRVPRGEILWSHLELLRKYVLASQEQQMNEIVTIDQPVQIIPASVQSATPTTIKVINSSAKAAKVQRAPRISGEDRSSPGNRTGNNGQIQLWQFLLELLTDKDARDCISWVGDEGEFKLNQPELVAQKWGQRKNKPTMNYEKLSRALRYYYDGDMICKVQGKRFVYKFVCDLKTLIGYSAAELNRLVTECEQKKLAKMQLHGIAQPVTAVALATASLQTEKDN
# In short: as §1
# [4] = biological target: T4, ERG (Homo sapiens, UniProt P11308 1-479); conditions: protein: recombinant; tags: N-terminal GST; dsDNA, one strand shown
# T4 sequence: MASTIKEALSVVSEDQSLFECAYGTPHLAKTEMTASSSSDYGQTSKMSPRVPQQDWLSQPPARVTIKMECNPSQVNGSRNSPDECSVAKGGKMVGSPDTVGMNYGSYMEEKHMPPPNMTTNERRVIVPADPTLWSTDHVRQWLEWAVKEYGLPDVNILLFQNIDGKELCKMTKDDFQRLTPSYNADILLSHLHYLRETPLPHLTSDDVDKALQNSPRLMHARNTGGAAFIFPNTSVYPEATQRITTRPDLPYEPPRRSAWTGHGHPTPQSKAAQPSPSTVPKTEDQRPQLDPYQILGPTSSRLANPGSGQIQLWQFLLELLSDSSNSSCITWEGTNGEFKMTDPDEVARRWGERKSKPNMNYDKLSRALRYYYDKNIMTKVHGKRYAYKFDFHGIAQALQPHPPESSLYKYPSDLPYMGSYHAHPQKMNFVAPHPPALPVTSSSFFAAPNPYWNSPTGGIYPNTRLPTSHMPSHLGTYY
# In short: as §1
# [5] = biological target: ELF1 (Homo sapiens, UniProt P32519 1-619); conditions: protein: recombinant; tags: N-terminal GST; dsDNA, one strand shown
# In short: as §1
# [6] = biological target: T5, EHF (Homo sapiens, UniProt Q9NZC4 1-300); conditions: protein: recombinant; tags: N-terminal GST; dsDNA, one strand shown
# T5 sequence: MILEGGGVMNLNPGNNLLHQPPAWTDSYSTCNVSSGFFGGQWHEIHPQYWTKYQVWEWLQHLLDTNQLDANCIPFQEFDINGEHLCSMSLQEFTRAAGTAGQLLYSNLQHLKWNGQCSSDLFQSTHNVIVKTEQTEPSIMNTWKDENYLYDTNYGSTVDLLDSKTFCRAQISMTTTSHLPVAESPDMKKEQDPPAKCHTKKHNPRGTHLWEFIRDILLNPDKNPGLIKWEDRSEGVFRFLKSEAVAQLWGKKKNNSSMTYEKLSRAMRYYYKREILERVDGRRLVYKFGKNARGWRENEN
# In short: as §1
# [7] = biological target: SPI1 (Homo sapiens, UniProt P17947 1-270); conditions: protein: recombinant; tags: N-terminal GST; dsDNA, one strand shown
# In short: as §1
# [8] = biological target: SPIB (Homo sapiens, UniProt Q01892 1-262); conditions: protein: recombinant; tags: N-terminal GST; dsDNA, one strand shown
# In short: as §1
# [9] = biological target: T6, ELK3 (Homo sapiens, UniProt P41970 1-407); conditions: protein: recombinant; tags: N-terminal GST; dsDNA, one strand shown
# T6 sequence: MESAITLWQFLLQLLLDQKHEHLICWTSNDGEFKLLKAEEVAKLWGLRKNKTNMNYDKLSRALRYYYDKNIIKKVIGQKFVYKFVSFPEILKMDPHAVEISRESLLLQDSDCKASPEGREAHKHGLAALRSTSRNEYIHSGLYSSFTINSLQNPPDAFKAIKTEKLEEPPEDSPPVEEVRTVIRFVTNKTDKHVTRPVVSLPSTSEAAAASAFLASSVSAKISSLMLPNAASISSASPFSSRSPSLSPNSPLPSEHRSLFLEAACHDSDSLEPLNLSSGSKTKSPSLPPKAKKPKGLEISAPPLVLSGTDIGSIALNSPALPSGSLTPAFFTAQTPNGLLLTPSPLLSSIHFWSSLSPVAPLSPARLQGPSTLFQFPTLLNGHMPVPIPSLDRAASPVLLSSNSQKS
# In short: as §1
# [10] = biological target: T7, FEV (Homo sapiens, UniProt Q99581 1-238); conditions: protein: recombinant; tags: N-terminal GST; dsDNA, one strand shown
# T7 sequence: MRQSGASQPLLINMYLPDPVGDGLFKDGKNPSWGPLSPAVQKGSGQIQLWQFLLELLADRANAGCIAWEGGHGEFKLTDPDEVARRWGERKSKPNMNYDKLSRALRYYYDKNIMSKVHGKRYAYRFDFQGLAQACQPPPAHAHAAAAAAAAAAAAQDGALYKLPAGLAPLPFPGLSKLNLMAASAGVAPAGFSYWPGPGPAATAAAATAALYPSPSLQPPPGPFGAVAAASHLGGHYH
# In short: as §1
# [11] = biological target: ETV5 (Homo sapiens, UniProt P41161 1-510); conditions: protein: recombinant; tags: N-terminal GST; dsDNA, one strand shown
# In short: as §1
# [12] = biological target: HSF1 (Homo sapiens, UniProt Q00613 1-529); conditions: protein: recombinant; tags: N-terminal GST; chain copies: 3; dsDNA, one strand shown
# In short: as §1
# [13] = biological target: T8, SPIC (Homo sapiens, UniProt Q8N5J4 1-248); conditions: protein: recombinant; tags: N-terminal GST; dsDNA, one strand shown
# T8 sequence: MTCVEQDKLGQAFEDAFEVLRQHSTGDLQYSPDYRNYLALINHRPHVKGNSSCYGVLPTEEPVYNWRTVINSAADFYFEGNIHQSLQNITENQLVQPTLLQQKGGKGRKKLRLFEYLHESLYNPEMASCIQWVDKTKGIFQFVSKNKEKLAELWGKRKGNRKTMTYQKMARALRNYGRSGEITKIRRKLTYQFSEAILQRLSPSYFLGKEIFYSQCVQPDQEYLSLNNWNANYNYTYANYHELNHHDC
# In short: as §1
# [14] = biological target: ELF4 (Homo sapiens, UniProt Q99607 1-663); conditions: protein: recombinant; tags: N-terminal GST; dsDNA, one strand shown
# In short: as §1
# [15] = biological target: T9, ELK4 (Homo sapiens, UniProt P28324-2 1-405); conditions: protein: recombinant; tags: N-terminal GST; dsDNA, one strand shown
# T9 sequence: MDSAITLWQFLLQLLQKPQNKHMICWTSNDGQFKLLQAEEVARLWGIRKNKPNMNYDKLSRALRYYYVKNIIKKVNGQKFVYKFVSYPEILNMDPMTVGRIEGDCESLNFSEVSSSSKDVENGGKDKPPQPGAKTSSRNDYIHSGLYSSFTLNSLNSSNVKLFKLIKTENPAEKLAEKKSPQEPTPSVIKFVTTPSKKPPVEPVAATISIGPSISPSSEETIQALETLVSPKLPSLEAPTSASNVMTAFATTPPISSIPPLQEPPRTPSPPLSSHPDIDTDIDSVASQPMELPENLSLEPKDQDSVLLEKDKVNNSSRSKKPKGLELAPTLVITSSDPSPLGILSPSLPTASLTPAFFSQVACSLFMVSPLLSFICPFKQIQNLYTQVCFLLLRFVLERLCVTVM
# In short: as §1
# [16] = biological target: T10, ETV2 (Homo sapiens, UniProt O00321 1-342); conditions: protein: recombinant; tags: N-terminal GST; dsDNA, one strand shown
# T10 sequence: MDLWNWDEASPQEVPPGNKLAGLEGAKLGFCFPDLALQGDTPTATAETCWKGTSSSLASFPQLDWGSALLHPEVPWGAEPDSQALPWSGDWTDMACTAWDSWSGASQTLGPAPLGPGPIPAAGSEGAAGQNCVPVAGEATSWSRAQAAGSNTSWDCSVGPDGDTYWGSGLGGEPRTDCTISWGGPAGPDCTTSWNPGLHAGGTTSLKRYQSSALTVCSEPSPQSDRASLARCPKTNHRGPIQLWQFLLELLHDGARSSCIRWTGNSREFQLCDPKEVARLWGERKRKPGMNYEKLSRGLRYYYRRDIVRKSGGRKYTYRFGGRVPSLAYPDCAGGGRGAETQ
# In short: as §1
# [17] = biological target: T11, ELF3 (Homo sapiens, UniProt P78545 1-371); conditions: protein: recombinant; tags: N-terminal GST; dsDNA, one strand shown
# T11 sequence: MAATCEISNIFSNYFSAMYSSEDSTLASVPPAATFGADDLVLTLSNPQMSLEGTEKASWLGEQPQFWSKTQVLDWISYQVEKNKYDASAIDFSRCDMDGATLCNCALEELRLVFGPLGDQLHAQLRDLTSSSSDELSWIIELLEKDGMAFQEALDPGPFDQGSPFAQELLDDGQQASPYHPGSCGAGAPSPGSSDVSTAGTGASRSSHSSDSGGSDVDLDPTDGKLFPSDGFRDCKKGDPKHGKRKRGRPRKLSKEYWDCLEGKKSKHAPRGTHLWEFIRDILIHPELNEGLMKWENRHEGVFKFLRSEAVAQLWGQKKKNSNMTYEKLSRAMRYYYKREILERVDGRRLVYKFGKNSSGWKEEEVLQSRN
# In short: as §1
# [18] = biological target: CRX (Homo sapiens, UniProt O43186 1-299); conditions: protein: recombinant; tags: N-terminal GST; dsDNA, one strand shown
# In short: as §1
# [19] = biological target: ETV1 (Homo sapiens, UniProt P50549 1-477); conditions: protein: recombinant; tags: N-terminal GST; dsDNA, one strand shown
# In short: as §1
# HSF1, sequence (Q00613 whole entry): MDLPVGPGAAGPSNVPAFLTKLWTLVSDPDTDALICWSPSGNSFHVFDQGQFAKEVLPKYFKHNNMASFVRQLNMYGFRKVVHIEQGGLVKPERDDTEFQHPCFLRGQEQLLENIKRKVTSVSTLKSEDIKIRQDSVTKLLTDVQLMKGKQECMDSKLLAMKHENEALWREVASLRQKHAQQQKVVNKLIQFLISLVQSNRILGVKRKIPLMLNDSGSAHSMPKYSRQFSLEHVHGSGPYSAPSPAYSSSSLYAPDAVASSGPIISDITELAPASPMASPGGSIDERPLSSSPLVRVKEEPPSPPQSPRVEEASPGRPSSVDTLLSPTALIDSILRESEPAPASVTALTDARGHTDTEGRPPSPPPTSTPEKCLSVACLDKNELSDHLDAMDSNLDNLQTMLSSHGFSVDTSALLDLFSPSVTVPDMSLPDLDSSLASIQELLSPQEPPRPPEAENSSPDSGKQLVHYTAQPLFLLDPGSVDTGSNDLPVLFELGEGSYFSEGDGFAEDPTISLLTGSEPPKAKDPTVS
# ELF1, sequence (P32519 whole entry): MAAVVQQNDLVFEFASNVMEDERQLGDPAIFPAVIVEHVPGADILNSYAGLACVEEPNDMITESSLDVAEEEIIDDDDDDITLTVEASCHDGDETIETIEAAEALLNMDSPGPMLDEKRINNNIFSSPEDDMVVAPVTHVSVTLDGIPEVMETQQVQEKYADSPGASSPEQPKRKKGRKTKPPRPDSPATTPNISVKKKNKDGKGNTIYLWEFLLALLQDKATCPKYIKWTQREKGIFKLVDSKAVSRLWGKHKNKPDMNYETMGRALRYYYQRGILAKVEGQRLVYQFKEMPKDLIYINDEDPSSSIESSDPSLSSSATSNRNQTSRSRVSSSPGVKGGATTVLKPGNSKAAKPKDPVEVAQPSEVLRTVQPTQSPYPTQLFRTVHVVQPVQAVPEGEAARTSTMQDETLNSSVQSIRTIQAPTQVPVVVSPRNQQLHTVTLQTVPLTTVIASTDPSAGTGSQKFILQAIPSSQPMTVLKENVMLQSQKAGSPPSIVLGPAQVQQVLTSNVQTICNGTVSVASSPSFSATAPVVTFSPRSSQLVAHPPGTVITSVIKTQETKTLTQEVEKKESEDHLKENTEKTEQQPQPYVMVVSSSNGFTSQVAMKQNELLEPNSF
# ELF4, sequence (Q99607 whole entry): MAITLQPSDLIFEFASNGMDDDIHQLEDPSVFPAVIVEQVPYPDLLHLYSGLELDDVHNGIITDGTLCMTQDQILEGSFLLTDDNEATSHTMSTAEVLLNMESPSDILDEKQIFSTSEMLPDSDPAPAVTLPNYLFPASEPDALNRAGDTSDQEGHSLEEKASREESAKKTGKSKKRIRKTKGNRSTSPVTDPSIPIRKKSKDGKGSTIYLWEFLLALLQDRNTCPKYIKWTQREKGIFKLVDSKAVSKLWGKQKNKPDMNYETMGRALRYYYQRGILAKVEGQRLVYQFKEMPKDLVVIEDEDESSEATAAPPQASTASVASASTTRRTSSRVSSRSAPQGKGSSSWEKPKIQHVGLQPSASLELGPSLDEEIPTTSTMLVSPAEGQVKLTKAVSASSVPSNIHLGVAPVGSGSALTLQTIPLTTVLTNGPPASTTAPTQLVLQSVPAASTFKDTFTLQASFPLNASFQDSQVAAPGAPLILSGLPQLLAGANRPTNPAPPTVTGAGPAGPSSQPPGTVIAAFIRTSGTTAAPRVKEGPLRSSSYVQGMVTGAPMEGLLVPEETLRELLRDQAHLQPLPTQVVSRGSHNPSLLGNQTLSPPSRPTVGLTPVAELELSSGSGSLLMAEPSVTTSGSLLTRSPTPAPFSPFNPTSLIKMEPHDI
# ETV1, sequence (P50549 whole entry): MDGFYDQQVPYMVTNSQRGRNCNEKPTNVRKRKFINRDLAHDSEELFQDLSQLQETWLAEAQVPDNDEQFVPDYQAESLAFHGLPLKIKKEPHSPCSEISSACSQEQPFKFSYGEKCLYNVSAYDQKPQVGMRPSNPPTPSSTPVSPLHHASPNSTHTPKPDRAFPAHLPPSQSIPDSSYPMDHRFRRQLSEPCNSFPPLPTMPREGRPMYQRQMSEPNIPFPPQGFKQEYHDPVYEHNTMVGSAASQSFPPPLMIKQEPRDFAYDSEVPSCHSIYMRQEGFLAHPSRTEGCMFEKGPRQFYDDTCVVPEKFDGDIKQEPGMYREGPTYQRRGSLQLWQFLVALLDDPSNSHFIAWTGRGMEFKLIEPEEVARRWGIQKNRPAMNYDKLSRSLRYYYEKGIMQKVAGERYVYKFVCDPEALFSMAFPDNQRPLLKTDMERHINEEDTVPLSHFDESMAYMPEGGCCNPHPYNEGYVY
# SPIB, sequence (Q01892 whole entry): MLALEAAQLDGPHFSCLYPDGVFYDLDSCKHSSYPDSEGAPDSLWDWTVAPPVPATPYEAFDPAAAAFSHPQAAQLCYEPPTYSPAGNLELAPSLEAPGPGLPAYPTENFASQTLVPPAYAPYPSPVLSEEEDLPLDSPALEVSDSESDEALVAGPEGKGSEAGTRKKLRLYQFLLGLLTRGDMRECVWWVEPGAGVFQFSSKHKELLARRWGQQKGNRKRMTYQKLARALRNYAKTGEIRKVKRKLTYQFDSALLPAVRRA
# CRX, sequence (O43186 whole entry): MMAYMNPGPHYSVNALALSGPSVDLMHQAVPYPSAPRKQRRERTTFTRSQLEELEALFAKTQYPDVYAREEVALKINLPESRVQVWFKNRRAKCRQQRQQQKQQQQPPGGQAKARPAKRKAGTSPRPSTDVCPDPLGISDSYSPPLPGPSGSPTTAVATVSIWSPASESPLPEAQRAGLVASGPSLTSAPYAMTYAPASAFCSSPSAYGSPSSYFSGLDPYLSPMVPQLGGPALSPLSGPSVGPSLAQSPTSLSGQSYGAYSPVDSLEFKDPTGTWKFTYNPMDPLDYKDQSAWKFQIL
# ETV5, sequence (P41161 whole entry): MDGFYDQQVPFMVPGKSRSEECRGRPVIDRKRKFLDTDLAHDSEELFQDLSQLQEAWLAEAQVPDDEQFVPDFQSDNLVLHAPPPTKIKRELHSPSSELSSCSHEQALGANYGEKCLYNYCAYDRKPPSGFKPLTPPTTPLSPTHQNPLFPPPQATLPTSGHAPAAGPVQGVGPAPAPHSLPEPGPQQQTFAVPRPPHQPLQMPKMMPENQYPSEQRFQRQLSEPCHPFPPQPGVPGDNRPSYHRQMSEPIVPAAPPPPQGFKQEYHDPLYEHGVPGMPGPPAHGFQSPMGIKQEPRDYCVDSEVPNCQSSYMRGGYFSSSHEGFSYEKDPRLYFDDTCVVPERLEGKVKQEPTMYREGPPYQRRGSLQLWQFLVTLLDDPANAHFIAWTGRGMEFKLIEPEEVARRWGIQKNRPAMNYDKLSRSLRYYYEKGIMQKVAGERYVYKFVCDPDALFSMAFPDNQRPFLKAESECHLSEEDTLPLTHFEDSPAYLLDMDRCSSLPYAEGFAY
sequence,measurement,setting,value
TTACCG,binding signal,[1],"1.16 fold enrichment (6-mer frequency, TF over GST control)"
same,binding signal,[2],"1.16 fold enrichment (6-mer frequency, TF over GST control)"
same,binding signal,[3],"1.12 fold enrichment (6-mer frequency, TF over GST control)"
same,binding signal,[4],"1.2 fold enrichment (6-mer frequency, TF over GST control)"
same,binding signal,[5],"1.11 fold enrichment (6-mer frequency, TF over GST control)"
same,binding signal,[6],"1.24 fold enrichment (6-mer frequency, TF over GST control)"
same,binding signal,[7],"1.17 fold enrichment (6-mer frequency, TF over GST control)"
same,binding signal,[8],"1.15 fold enrichment (6-mer frequency, TF over GST control)"
same,binding signal,[9],"1.18 fold enrichment (6-mer frequency, TF over GST control)"
same,binding signal,[10],"1.26 fold enrichment (6-mer frequency, TF over GST control)"
same,binding signal,[11],"1.23 fold enrichment (6-mer frequency, TF over GST control)"
same,binding signal,[12],"1.25 fold enrichment (6-mer frequency, TF over GST control)"
same,binding signal,[13],"1.16 fold enrichment (6-mer frequency, TF over GST control)"
same,binding signal,[14],"1.13 fold enrichment (6-mer frequency, TF over GST control)"
same,binding signal,[15],"1.16 fold enrichment (6-mer frequency, TF over GST control)"
same,binding signal,[16],"1.12 fold enrichment (6-mer frequency, TF over GST control)"
same,binding signal,[17],"1.2 fold enrichment (6-mer frequency, TF over GST control)"
same,binding signal,[18],"1.74 fold enrichment (6-mer frequency, TF over GST control)"
same,binding signal,[19],"1.14 fold enrichment (6-mer frequency, TF over GST control)"
